A selection: hits, their analogues and other compounds. The true share with any hit is near 4.7%.
D1 ag: agonists of human D1 dopamine receptor; HEK293 T-REx D1 cells, calcium flux, agonist mode; activation, % at 2 µM; AID 504660; 1% of 360,000 active; P21728; also: 0% is about no effect
Target sequence (P21728 whole entry, looked up): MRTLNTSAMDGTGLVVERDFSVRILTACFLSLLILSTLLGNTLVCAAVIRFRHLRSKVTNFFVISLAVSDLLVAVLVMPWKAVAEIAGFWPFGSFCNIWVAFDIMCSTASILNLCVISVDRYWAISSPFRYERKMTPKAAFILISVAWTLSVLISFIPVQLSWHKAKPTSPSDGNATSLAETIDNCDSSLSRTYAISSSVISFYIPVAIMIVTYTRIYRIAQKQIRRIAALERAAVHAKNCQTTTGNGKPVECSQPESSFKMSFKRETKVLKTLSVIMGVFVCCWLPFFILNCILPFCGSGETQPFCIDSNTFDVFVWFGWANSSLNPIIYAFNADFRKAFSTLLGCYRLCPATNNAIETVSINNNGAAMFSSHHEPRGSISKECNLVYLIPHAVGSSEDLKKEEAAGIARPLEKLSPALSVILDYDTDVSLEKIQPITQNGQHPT
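Agonism was scored from calcium flux recorded over 180 s (1 read/s) after pintool compound addition, following a 10-cycle baseline. Cells were inducible force-coupled HEK293 TREx D1, plated overnight at 30 C and loaded with no-wash calcium dye.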
D1 potentiator: enhances dopamine response at the human D1 receptor | P21728 | HEK293 TREx D1 cells, calcium flux, dopamine EC20 potentiation | potentiation, % at 10 µM | 0.036% of 360,000 active; in the data active = potentiation above about 30%; also: 0% is about no effect
D1 antagonist: blocks dopamine activation of the human D1 receptor. P21728. HEK293 TREx D1 cells, calcium flux, dopamine EC80; stronger effect = lower value. activity change, negative = inhibition, % at 10 µM. 3.2% of 360,000 active. AID 504652; in the data active = activity change below about -30%; also: % is scaled to controls: 0 for no effect and ±100 for the full control effect
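Using tetracycline-induced force-coupled D1 Hek293 cells and a calcium dye, signals were followed for 180 s after compound, then for 180 s after EC80 dopamine, to detect inhibitors.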
TRHR ag: activates the human TRH receptor; activation, % at 2 µM; AID 493084; P34981; TRHR cells, calcium flux fluo-8, FDSS agonist mode; 0.18% of 360,000 active; also: 0% is about no effect
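Read-out: compound-evoked intracellular calcium rise in TRHR cells, fluo-8 dye, kinetic FDSS fluorescence at 1 s/cycle following a 10-cycle baseline. Cells cultured overnight before dye loading (30 min–1.5 h, RT).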
TRHR enhancer: allosteric enhancers of human TRH receptor. P34981. TRHR cells, fluo-8 calcium fluorescence, EC20 TRH enhancement. enhancement, % at 2 µM. 0.66% of 360,000 active; in the data active = enhancement above about 30%; also: 0% is about no effect
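Enhancer read-out: after compound pinning and an initial kinetic agonist-mode read, an EC20 of TRH (10 nM final) was injected and fluo-8 calcium signal (Ex 480/Em 530) followed at 1 s/cycle for 100 cycles in TRHR-expressing cells.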
Starred values were filed as active, the others as inactive; ! = not active in a repeat. Rule as the data show it, unless noted: active = activation above about 30%; inactive = the rest.

Results for COc1ccc(S(=O)(=O)Nc2ccc(NC(C)=O)cc2)cc1 ?
D1 ag: 2; D1 potentiator: -1; D1 antagonist: -15; TRHR ag: 0; TRHR enhancer: 5

How did Cc1cc2c(s1)c1cnn(Cc3cc(C(F)(F)F)ccc3F)c(=O)c1n2C do in these assays?
D1 ag: 5; D1 potentiator: -4; D1 antagonist: 21; TRHR ag: 0; TRHR enhancer: 0

Results for O=C(c1cc2ccccc2oc1=O)N1CCCC1 ?
D1 ag: 1; D1 potentiator: -1; D1 antagonist: -7; TRHR ag: 1; TRHR enhancer: 2

How did COC(=O)c1ccc(CN2C(=O)c3ccccc3C2=O)cc1 do in these assays?
D1 ag: 1; D1 potentiator: 2; D1 antagonist: 4; TRHR ag: -1; TRHR enhancer: -7

What do the screens show for `CCCCN(C)CC(O)Cn1cc(/C=C/C(=O)c2cccs2)c2ccccc21` (stereo not drawn)?
D1 ag: 67*; D1 potentiator: -8; D1 antagonist: -20; TRHR ag: 6; TRHR enhancer: -9

What do the screens show for `COc1cccc(CNS(=O)(=O)c2ccc3[nH]c4c(c3c2)CCCCC4)c1`?
D1 ag: 10; D1 potentiator: -4; D1 antagonist: -8; TRHR ag: 0; TRHR enhancer: 12

Results for Cc1ccc(N=C2SC(C(=O)O)CC(=O)N2C)cc1C (stereo not drawn) ?
D1 ag: 1; D1 potentiator: 7; D1 antagonist: -5; TRHR ag: 1; TRHR enhancer: 34*

What do the screens show for `CN1CC=C2C(C#N)=C(N)C(C#N)(C#N)C(CCc3ccccc3)C2C1` (stereo not drawn)?
D1 ag: 8; D1 potentiator: -9; D1 antagonist: -62*; TRHR ag: 5; TRHR enhancer: 22

Results for CCn1c(/C(C#N)=C/c2ccccc2Cl)nc2ccccc21 ?
D1 ag: 1; D1 potentiator: 1; D1 antagonist: 1; TRHR ag: 1; TRHR enhancer: 50*

Results for O=c1c2cc(N3CCOCC3)ccc2[nH]c(=S)n1CCCN1CCN(c2ccccc2F)CC1 ?
D1 ag: 3; D1 potentiator: -7; D1 antagonist: -71*; TRHR ag: 0; TRHR enhancer: 2

Results for CCOC(=O)c1cc(C(=O)OCC)c2ccccn2c1=O ?
D1 ag: 1; D1 potentiator: -3; D1 antagonist: -33*; TRHR ag: 0; TRHR enhancer: -8

Results for CCN1C(=O)C2(c3ccccc31)c1c(oc3ccc(F)cc3c1=O)C(=O)N2CCCOC (stereo not drawn) ?
D1 ag: 0; D1 potentiator: 0; D1 antagonist: 2; TRHR ag: 0; TRHR enhancer: 3

Results for COc1ccc(-n2cc(-c3ccccc3)c3c(N4CCN(CCO)CC4)ncnc32)cc1 ?
D1 ag: 17; D1 potentiator: -13; D1 antagonist: -36*; TRHR ag: 4; TRHR enhancer: -2

Results for CC1=C(C(=O)Nc2ccccc2)C(c2ccc(O)cc2)n2nc(-c3ccc(Cl)cc3)nc2N1 (stereo not drawn) ?
D1 ag: 0; D1 potentiator: -7; D1 antagonist: -20; TRHR ag: 3; TRHR enhancer: 4

Results for COCCN=C1N[C@@H](c2ccc(Br)cc2)C(C(=O)OC)=C(C)N1Cc1ccccc1 ?
D1 ag: 34*!; D1 potentiator: -4; D1 antagonist: -34*!; TRHR ag: 0; TRHR enhancer: 20

What do the screens show for `Cc1cccc(C)c1NC(=O)CN(C)C(C)C(=O)NCC(=O)Nc1ccc(F)c(F)c1F` (stereo not drawn)?
D1 ag: -1; D1 potentiator: 3; D1 antagonist: 12; TRHR ag: 0; TRHR enhancer: -6

How did CCN(CC)S(=O)(=O)c1ccc(Oc2ccc(S(=O)(=O)N(CC)CC)cc2)cc1 do in these assays?
D1 ag: 31*; D1 potentiator: -5; D1 antagonist: -26; TRHR ag: 2; TRHR enhancer: -2

How did COc1ccc(C2=NCCc3cc(OC)c(OC)cc32)cc1OC do in these assays?
D1 ag: 2; D1 potentiator: -3; D1 antagonist: 9; TRHR ag: -1; TRHR enhancer: 3

Results for O=C1C2CCCN2C(=O)N1CCCCN1CCN(c2ccc(F)cc2)CC1 (stereo not drawn) ?
D1 ag: 5; D1 potentiator: -10; D1 antagonist: -34*; TRHR ag: 0; TRHR enhancer: 7
